Measurements reported in PubChem BioAssay AID2534 (National Center for Advancing Translational Sciences (NCATS), 2010).
Results filed as inconclusive are left out. The source made the active and inactive calls. Calls come from the whole dose curve; as a rule, active = well fitted curve in the direction sought with a large enough effect; inconclusive = small, poorly fitted or top-dose-only effect, or effect the other way, or another doubt; inactive = no such curve, though single readings can be large or run the other way.

Each compound was assayed against Pyruvate kinase PKLR (Homo sapiens) (UniProt P30613) (assay: Secondary Concentration-Response Assay for Activators of Human Reticulocyte Pyruvate Kinase: for Probe SAR). Details: purified hPK-R, ATP production, Kinase-Glo luminescence; series mostly up to 57.5 µM; activity change, negative = inhibition: at the top concentration.
Sequence of Pyruvate kinase PKLR (Homo sapiens) (P30613 whole entry, looked up): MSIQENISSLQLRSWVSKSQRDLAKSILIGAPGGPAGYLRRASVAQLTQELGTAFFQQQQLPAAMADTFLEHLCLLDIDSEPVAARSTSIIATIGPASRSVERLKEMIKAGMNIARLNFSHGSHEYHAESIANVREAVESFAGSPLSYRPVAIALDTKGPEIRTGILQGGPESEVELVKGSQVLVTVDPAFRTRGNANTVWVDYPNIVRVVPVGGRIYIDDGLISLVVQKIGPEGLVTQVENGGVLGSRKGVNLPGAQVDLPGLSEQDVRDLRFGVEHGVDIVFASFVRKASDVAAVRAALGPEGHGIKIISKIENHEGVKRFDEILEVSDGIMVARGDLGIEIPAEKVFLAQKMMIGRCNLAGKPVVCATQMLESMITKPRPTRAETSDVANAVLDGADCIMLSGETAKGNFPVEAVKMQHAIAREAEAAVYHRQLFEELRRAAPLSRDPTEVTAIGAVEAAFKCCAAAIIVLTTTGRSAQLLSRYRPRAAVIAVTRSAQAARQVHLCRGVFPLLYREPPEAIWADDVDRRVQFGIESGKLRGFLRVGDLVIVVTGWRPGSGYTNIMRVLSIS
Source text: NIH Chemical Genomics Center [NCGC]
Wael M. Rabeh, Lyudmila Nedyalkova and Hee-Wan Park [Structural Genomics Consortium, 100 College St. Toronto, Ontario, Canada]
Human pyruvate kinase reticulocyte (hPK-R) enzyme was supplied as a highly purified (>95% pure) preparation from Structural Genomics Consortium in Toronto (Ontario, Canada) and assayed for its ability to generate ATP from ADP using phosphoenolpyruvate (PEP) as a substrate. ATP generation was detected in a coupled reaction by luciferase-mediated luminescence, an ATP-dependent process. Pyruvate kinase substrates, PEP and ADP, were present in the assay at Km and approximately 10-fold below Km respectively. The enzyme was assayed at an intermediate level of activity to screen for both inhibitors and activators.
NCGC Assay Protocol Summary for R-isoform
Three uL of substrate mix (at r.t.) in assay buffer (50 mM Imidazole pH7.2, 50 mM KCl, 7 mM MgCl2, 0.01% Tween 20, 0.05% BSA) was dispensed into white solid bottom 1,536 well microtiter plates so that the final concentrations of substrates in the assay were 0.1 mM ADP and 0.5 mM PEP. 23 nL of compound were delivered by a pin tool and 1 uL of enzyme mix (final concentration of 0.1 nM) in assay buffer (4 degree Celsius) was added. Plates were incubated at room temperature for 1 hour. Two uL of detection mix (Kinase-Glo, Promega; at 4 degree Celsius protected from light) was added and luminescence read by a ViewLux (Perkin Elmer) at 1 second exposure/plate. Data were normalized to the uninhibited (row 31). Additionally, a no enzyme and 5-fold enzyme control was dispensed in row 32, split equally between the two conditions.
In the case of O=C1CCc2cc(Cl)c(S(=O)(=O)Nc3ccc(Cl)c(Cl)c3)cc2N1, the “activity change, negative = inhibition” value was -1.27% (inactive).
For CCNc1cccc(S(=O)(=O)N2CCCN(S(=O)(=O)c3ccc4c(c3)OCCO4)CC2)c1, the “activity change, negative = inhibition” value was 25.1% (inactive).
With O=C1CCc2cc(S(=O)(=O)Nc3cccc4ccccc34)ccc2N1 the “activity change, negative = inhibition” value was -2.68% (inactive).
For Cc1cc(N2C(=O)c3ccccc3C2=O)no1, the “activity change, negative = inhibition” value was -6.05% (inactive).
For O=C1CCc2cc(S(=O)(=O)Nc3cc(F)cc(Cl)c3)c(F)cc2N1, the “activity change, negative = inhibition” value was -1.27% (inactive).
With O=C1CCc2cc(S(=O)(=O)Nc3ccc4c(c3)CCC4)ccc2N1 the “activity change, negative = inhibition” value was 11% (inactive).
O=C(O)c1ccccc1SC1=NS(=O)(=O)c2ccccc21 was tested, and the “activity change, negative = inhibition” value was -92.8% (inactive).
O=C1c2ccccc2C(=O)N1c1cccc2ncccc12 was tested, and the “activity change, negative = inhibition” value was 10.5% (inactive).
O=C1CCc2cc(S(=O)(=O)Nc3ccccc3-c3ccccc3)ccc2N1 was tested, and the “activity change, negative = inhibition” value was 0.876% (inactive).
O=C1c2ccccc2C(=O)N1c1ccc2ncccc2c1 was tested, and the “activity change, negative = inhibition” value was 14.8% (inactive).
For O=C1CCc2cc(S(=O)(=O)Nc3ccncc3)ccc2N1, the “activity change, negative = inhibition” value was 3.56% (inactive).
For Cc1ccc(Cl)cc1NS(=O)(=O)c1cc2c(cc1Cl)CCC(=O)N2, the “activity change, negative = inhibition” value was -2.79% (inactive).
COc1cc(N2C(=O)c3ccccc3C2=O)c2ncccc2c1 was tested, and the “activity change, negative = inhibition” value was 9.59% (inactive).
For O=C1c2ccccc2C(=O)N1Cc1ccccc1, the “activity change, negative = inhibition” value was 8.92% (inactive).
For O=C1c2ccccc2C(=O)N1c1cccnc1, the “activity change, negative = inhibition” value was -5.55% (inactive).
With O=C1c2ccccc2C(=O)N1c1noc2ccccc12 the “activity change, negative = inhibition” value was -7.43% (inactive).
For O=C1CCc2cc([S+](=O)([O-])Nc3ccc(N[S+](=O)([O-])c4ccc5c(c4)CCC(=O)N5)cc3)ccc2N1, the “activity change, negative = inhibition” value was 5.29% (inactive).
With O=C1c2ccccc2C(=O)N1c1ccc(Cl)cc1 the “activity change, negative = inhibition” value was 3.5% (inactive).
Cc1cc(NS(=O)(=O)c2ccc3c(c2)CCC(=O)N3)ccc1Cl was tested, and the “activity change, negative = inhibition” value was 6.47% (inactive).
With O=C1c2ccccc2C(=O)N1c1ccc2ccccc2n1 the “activity change, negative = inhibition” value was -5.73% (inactive).
In the case of O=C1CCc2cc(S(=O)(=O)Nc3ccc(Cl)cc3)ccc2N1, the “activity change, negative = inhibition” value was 5.94% (inactive).
With CCCCN1C(=O)c2ccccc2C1=O the “activity change, negative = inhibition” value was 4.02% (inactive).
For O=C1c2ccccc2C(=O)N1Cc1ccncc1, the “activity change, negative = inhibition” value was 9.02% (inactive).
O=C1CCc2cc(S(=O)(=O)Nc3ccc4c(c3)OCCO4)ccc2N1 was tested, and the “activity change, negative = inhibition” value was 12.4% (inactive).
For Cc1ccc(C)c(SC2=N[S+](=O)([O-])c3cc(C(=O)Nc4ccc5ncccc5c4)ccc32)c1, the “activity change, negative = inhibition” value was -22.6% (inactive).
Cc1ccc(NS(=O)(=O)c2ccc3c(c2)CCC(=O)N3)cc1Cl was tested, and the “activity change, negative = inhibition” value was -0.942% (inactive).
In the case of Cc1ccc(NS(=O)(=O)c2cc3c(cc2Cl)CCC(=O)N3)cc1Cl, the “activity change, negative = inhibition” value was -0.101% (inactive).
For O=C1c2ccccc2C(=O)N1c1ccccn1, the “activity change, negative = inhibition” value was 3.08% (inactive).
For O=C1CCc2cc(S(=O)(=O)Nc3ccc4ncccc4c3)ccc2N1, the “activity change, negative = inhibition” value was 6.24% (inactive).
With Cc1ccc(NS(=O)(=O)c2ccc3c(c2)CCC(=O)N3)cc1 the “activity change, negative = inhibition” value was 13.9% (inactive).
In the case of COC(=O)c1ccc2c(c1)S(=O)(=O)N=C2Sc1cc(C)ccc1C, the “activity change, negative = inhibition” value was -60.5% (inactive).
In the case of Cc1cc(NS(=O)(=O)c2ccc3c(c2)CCC(=O)N3)ccc1F, the “activity change, negative = inhibition” value was -2.63% (inactive).
CN(C)c1cccc(S(=O)(=O)N2CCN(S(=O)(=O)c3ccc4c(c3)OCCO4)CC2)c1 was tested, and the “activity change, negative = inhibition” value was 27.9% (inactive).
With O=C1CCc2cc(S(=O)(=O)Nc3ccccc3Cl)ccc2N1 the “activity change, negative = inhibition” value was 1.37% (inactive).
In the case of Cc1ccc(NS(=O)(=O)c2ccc3c(c2)CCC(=O)N3)cc1C, the “activity change, negative = inhibition” value was 0.345% (inactive).
O=C1NS(=O)(=O)c2ccccc21 was tested, and the “activity change, negative = inhibition” value was -1.36% (inactive).
For Cc1ccc(Cl)cc1NS(=O)(=O)c1cc2c(cc1F)NC(=O)CC2, the “activity change, negative = inhibition” value was -16.4% (inactive).
With O=C1CCc2cc(S(=O)(=O)Nc3ccc(F)c(Cl)c3)ccc2N1 the “activity change, negative = inhibition” value was -3.48% (inactive).
N#Cc1ccc(NS(=O)(=O)c2ccc3c(c2)CCC(=O)N3)cc1 was tested, and the “activity change, negative = inhibition” value was 0.584% (inactive).
With O=C1c2ccccc2C(=O)N1c1cncc2ccccc12 the “activity change, negative = inhibition” value was 9.51% (inactive).
